# Laboratory results: PubChem BioAssay AID602385 (Sanford-Burnham Center for Chemical Genomics, 2012)
# The campaign covered roughly 2,300 compounds. About 180 (7.8%) were called active.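 Rule for the calls: active = average inhibition of at least 30% in the single-concentration confirmation test; inactive = the rest.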 Many of the other results were omitted from the sample, so actives are more common in it than they were.
# Molecular target: DNA (cytosine-5)-methyltransferase 1 (Homo sapiens) (UniProt P26358)
# Assay: DNMT1 methyltransferase inhibitor retest, confirmation, biochemical, molecular beacon, fluorescence, single concentration (AID 602385)
# Details: DNMT1 molecular beacon HinP1I cleavage, at 10 µM, stronger effect = higher value
# DNA (cytosine-5)-methyltransferase 1 (Homo sapiens), sequence (P26358 504-1616 limits assumed): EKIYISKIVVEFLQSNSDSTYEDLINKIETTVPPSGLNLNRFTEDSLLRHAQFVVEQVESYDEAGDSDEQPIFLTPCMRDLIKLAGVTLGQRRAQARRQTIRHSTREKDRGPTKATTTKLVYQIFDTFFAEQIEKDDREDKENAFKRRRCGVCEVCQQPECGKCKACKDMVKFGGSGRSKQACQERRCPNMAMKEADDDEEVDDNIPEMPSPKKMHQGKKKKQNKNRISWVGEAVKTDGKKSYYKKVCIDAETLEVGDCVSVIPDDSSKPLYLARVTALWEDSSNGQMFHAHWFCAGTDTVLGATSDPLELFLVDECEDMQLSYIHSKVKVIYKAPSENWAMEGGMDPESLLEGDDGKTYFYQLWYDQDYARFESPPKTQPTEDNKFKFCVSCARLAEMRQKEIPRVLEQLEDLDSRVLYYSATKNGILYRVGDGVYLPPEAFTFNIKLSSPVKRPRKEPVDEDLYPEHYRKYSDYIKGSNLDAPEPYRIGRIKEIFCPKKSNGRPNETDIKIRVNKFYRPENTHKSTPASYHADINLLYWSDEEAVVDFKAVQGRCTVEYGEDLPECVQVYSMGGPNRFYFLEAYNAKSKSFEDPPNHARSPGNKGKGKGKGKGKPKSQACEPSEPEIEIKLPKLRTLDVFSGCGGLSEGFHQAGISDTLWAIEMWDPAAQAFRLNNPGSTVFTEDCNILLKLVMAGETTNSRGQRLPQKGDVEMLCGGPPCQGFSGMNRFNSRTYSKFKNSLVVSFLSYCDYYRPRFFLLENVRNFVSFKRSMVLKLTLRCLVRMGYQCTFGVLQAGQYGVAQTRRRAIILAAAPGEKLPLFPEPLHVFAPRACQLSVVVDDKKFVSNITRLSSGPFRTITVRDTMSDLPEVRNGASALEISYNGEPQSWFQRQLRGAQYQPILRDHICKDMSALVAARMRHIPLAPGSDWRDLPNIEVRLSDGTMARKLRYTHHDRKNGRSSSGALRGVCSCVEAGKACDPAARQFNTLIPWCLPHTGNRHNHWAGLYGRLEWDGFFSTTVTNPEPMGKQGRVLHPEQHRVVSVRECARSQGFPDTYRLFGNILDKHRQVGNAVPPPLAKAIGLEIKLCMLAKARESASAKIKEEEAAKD
row,SMILES,inhibition
1,Cc1c(C(=O)O)cccc1-n1c(C)cc(/C=C2\C(=O)NC(=O)N(c3ccc4c(c3)OCO4)C2=O)c1C,35.1% (active)
2,O=C1NC(=O)N(Cc2ccco2)C(=O)/C1=C\c1ccc(-c2ccc(F)cc2)o1,8.93% (inactive)
3,CC1=C(C(=O)Nc2ccccc2)SCCO1,6.68% (inactive)
